# Compound activity: PubChem BioAssay, National Center for Advancing Translational Sciences (NCATS)
# Shiga inhibitor: A qHTS for Small Molecule Inhibitors of Shiga Toxin; Vero cells, Shiga toxin protein synthesis inhibition reporter; inhibition, % at 38.7 µM; 290,000 tested, 9.2% active; AID 2315, 2010; in the data active = inhibition mostly above about 28%, no sharp cut-off; inactive = mostly below about 43%; also: 0% is about no effect
# Cycloheximide cs: Cycloheximide Counterscreen for Small Molecule Inhibitors of Shiga Toxin. max response, %. AID 2314, 2010. 300,000 tested, 12% active. cell reporter, cycloheximide protein synthesis inhibition counterscreen; in the data active = max response mostly above about 13%, no sharp cut-off; inactive = mostly below about 14%; also: read at 38.3 µM for the half of the compounds with a filed dose; 0% is about no effect
# Tb PYK inh: qHTS of Trypanosoma Brucei Inhibitors; 410,000 tested, 0.12% active; AID 624173, 2012; Potency, µM (top dose mostly 76.8 µM), for the others: top-dose activity, negative = inhibition, hits mostly inhibitors; pyruvate kinase (Trypanosoma brucei), Q57TT1; TbPYK enzyme, Kinase-Glo Plus ATP luminescence, 45 min; also: potency is read from the fitted curve at half-maximal effect; % is scaled to controls: 0 for no effect and ±100 for the full control effect; nearly all actives have a fitted effect of over 50% in size
#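 Readout: single end-point luminescence (Kinase-Glo Plus, 10 min). Reaction conditions were TbPYK/substrate plus 130 uM ADP, 45 min at RT, pH 7.2 TEA buffer. No-enzyme wells served as controls, and data were normalized before concentration-response fitting.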
# LmPK inh: qHTS Assay for Inhibitors of Leishmania Mexicana Pyruvate Kinase (LmPK) | purified LmPK, Kinase-Glo ATP luminescence, 1 h | Potency, µM (titrated, usually from 57.5 µM), inactives show top-dose activity change, negative = inhibition, actives largely listed as inhibitors | 290,000 tested, 0.37% active; also: potency is read from the fitted curve at half-maximal effect; % is scaled to controls: 0 for no effect and ±100 for the full control effect
#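 ATP generated from ADP (0.1 mM) and PEP (0.5 mM) by 0.1 nM LmPK over 1 h at room temperature (pH 7.2 imidazole buffer) was detected by coupled luciferase luminescence. Values were normalized to uninhibited and no-enzyme wells.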
# Sm TGR inh: qHTS Assay for the Inhibitors of Schistosoma Mansoni Peroxiredoxins | Schistosoma mansoni thioredoxin glutathione reductase (TGR), Q962Y6 | purified TGR, DTNB reduction, TNB absorbance 405 nm | Potency, µM (highest dose often 114 µM), without a hit: top-dose activity change, negative = inhibition, usual class: inhibitors | 360,000 tested, 3% active | AID 485364, 2010; also: potency is read from the fitted curve at half-maximal effect; % is scaled to controls: 0 for no effect and ±100 for the full control effect; nearly all actives have a fitted effect of over 60% in size
#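 First, TGR (20 nM dispensed) and NADPH were mixed with compound. Second, a 15 min room-temperature incubation followed. Third, further NADPH and then DTNB were added to start the reaction. Finally, TNB absorbance was monitored kinetically.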
# Giardia FBPA inh: qHTS Assay for Inhibitors of Fructose-1,6-bisphosphate Aldolase from Giardia Lamblia | A8B2U2 | purified Giardia FBPA | Potency, µM (doses to about 59.6 µM), without a hit: at the highest dose activity, negative = inhibition, actives largely listed as inhibitors | 290,000 tested, 0.71% active; also: potency is read from the fitted curve at half-maximal effect; % is scaled to controls: 0 for no effect and ±100 for the full control effect; nearly all actives have a fitted effect of over 55% in size
# Target sequence (A8B2U2 whole entry, looked up): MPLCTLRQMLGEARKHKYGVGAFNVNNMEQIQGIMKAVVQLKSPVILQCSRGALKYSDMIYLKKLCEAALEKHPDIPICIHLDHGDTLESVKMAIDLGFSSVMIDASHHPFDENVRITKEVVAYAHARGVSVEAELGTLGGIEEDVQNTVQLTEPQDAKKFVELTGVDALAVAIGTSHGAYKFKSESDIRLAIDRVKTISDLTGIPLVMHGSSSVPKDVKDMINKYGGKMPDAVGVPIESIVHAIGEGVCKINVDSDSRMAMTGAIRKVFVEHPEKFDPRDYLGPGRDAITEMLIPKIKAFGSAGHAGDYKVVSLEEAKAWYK
#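 Giardia FBPA (40 nM reagent) was preincubated 10 min at RT with compound (up to 57.5 uM final), then substrate plus GAPDH/TPI/NAD/arsenate coupling system with diaphorase/resazurin was added; resorufin fluorescence (525/598 nm) was read after 20 min.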
# Starred values were filed as active, the others as inactive; ? = inconclusive; . = no result shown; + = active, no number; [ ] = remark or other dose. The sample as a whole holds a higher share of hits than the screen did. Unless noted, calls follow the shape of the dose curve; as a rule, active = well fitted curve in the direction sought with a large enough effect; inconclusive = small, poorly fitted or top-dose-only effect, or another doubt; inactive = no such curve, though single readings can be large; an effect the other way counts as inactive or inconclusive.
SMILES,Shiga inhibitor,Cycloheximide cs,Tb PYK inh,LmPK inh,Sm TGR inh,Giardia FBPA inh
Clc1ccc(OCC#CCN2CCCC2)cc1,61*,23*,-11%,-2%,0%,?
O=C1CSC(c2ccccc2)N1Cc1ccccn1 (stereo not drawn),-3,2,-3%,5%,-11%,17%
Cc1ccc(S(=O)(=O)/N=C(/NC(=S)Nc2cccc(C)c2)c2ccccc2)cc1,77*,54*,-19%,5%,?,-9%
C=CCn1c(NC(=O)c2ccco2)c(S(=O)(=O)c2ccccc2)c2nc3ccccc3nc21,2,-1,.,6%,45µM*,?
Cc1nc2ccc(S(=O)(=O)NC(C(=O)N3CCN(c4ccc(Cl)cc4)CC3)C(C)C)cc2s1 (stereo not drawn),.,.,4%,.,0%,.
Brc1ccccc1OCCOc1cccc2cccnc12,68*,16*,-11%,2%,-3%,-5%
CCCN1CCC(NC(=O)Nc2ccc([N+](=O)[O-])cc2)CC1,-7,-3,-1%,-2%,2%,1%
COc1ccc(Oc2ncc3nc(-c4cn(C)c5ccccc45)c(=O)n(CCC#N)c3n2)cc1,.,.,-31%,.,.,-1%
Cc1ccc(Cl)cc1NC(=O)C1CCN(c2nnc(C)c3c(C)n(-c4ccccc4)nc23)CC1,.,.,-1%[15.4 µM],.,-4%,.
O=c1c(C(c2ccc(Cl)cc2)c2c(O)nc3n(c2=O)CCCS3)c(O)nc2n1CCCS2,14,7,-4%,6%,1.8µM*,12%
O=C(OCC(=O)c1ccc[nH]1)c1ccc2ccccc2n1,18,19*,2%,2%,-9%,-4%
CC1CCN(CC(=O)c2cccc(C(F)(F)F)c2)CC1,4,-2,-5%,0%,35µM*,?
CC(=O)NCCN=C(C)c1sc2ccccc2c1O,+,24*,71%,0%,-5%,-3%
COc1ccc(CC(=O)NCc2nnc(SCC(=O)c3ccc(OC)cc3)n2C)cc1,-19,1,7%,-2%,8%,7%
CC(C)CC(=O)Nc1ccc(C(=O)Cn2c(=O)oc3ccccc32)cc1,26,14,3%,-7%,-18%,4%
CN1CCN(/N=C/c2ccc(OCc3ccccc3)cc2)CC1,107*,65*,2%,0%,-5%,2%
CCOC(=O)c1[nH]c(Cc2[nH]c(C(=O)OCC)c(C)c2CCC(=O)OC)c(CCC(=O)OC)c1C,-9,-1,6%,-2%,7.9µM*,-13%
CCC(=O)n1nc(-c2ccc(OC)cc2)nc1SC,42*,30*,-7%,-9%,-22%,2%
CCC(=O)N/N=C/c1ccc(-c2ccc(Cl)cc2)o1,67*,34*,5%,5%,?,0%
CN(CCN1CCOCC1)Cc1nc(-c2cccs2)no1,15,3,2%,6%,-15%,0%
CCOC(=O)/C=C/C(=O)OCC(=O)Nc1ccc([N+](=O)[O-])cc1,31,17*,-8%,2%,4µM*,0%
Cc1cc(NC(=O)CCl)n(-c2nc3ccccc3s2)n1,24,1,1%,1%,2%,2%
COc1cc2c(cc1OC)CN(c1ccc([N+](=O)[O-])cc1Cl)CC2,13,6,-1%,3%,-17%,-29%
CCC(=O)NC(=S)Nc1ccc(NC(=O)c2cc3ccccc3o2)c(OC)c1,30*,1,0%,3%,-11%,-5%
O=C(Nc1cc(N2CCOCC2)ncn1)NC1(C(F)(F)F)Oc2ccccc2O1,11,2,-3%,-4%,13µM*,2%
COC1=NS(=O)(=O)c2ccccc21,-12,-2,1%,-6%,1%,2%
Cc1sc2nc(CSC(C)C(=O)NC3(C#N)CCCCC3)[nH]c(=O)c2c1C (stereo not drawn),.,.,4%,.,0%,.
C/C(=N\NC(=O)COc1ccc(C(C)(C)C)cc1)c1ccccc1,18,-2,2%,2%,-1%,-6%
Cn1c(N)c(C(=O)CSc2n[nH]c(-c3ccccc3)n2)c(=O)n(C)c1=O,.,.,-1%,.,-16%,.
